# Measured values taken from PubChem BioAssay.
# Assay: probe aDKK1 binding to arrayed compounds – biochemical, biotinylated probe, 635/667 nm fluorescence, primary screen (AID 1099);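 note: score merges 667nm spot fluorescence with signal to noise across triplicate slides; reference of the scale not given here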
# Conditions: small-molecule microarray, higher = more signal
row,SMILES,composite z-score
1,CO[C@H]1COC(=O)[C@@H](C)COC(=O)[C@H](Cc2ccccc2)NC(=O)CC=C[C@H]1C,-0.416
2,C=CCC(OC(C)=O)[C@@H]1[C@@H](N(Cc2cccc3ccccc23)C(=O)c2ccc(C)cc2)c2cc(OCCCO)ccc2N1C(=O)c1ccc(-c2ccccc2)cc1 (stereo partly specified),-0.0044
3,CC(C)[C@H]1NC(=O)[C@@]23C(=O)N[C@@H](Cc4ccccc4)C2[C@H](C)[C@@]2(C)O[C@H]2C3/C=C/C/C=C\CNC(=O)[C@H](C)NC1=O (stereo partly specified),-0.386
4,CO[C@H]1COC(=O)[C@@H](Cc2ccccc2)NC(=O)[C@@H](C)COC(=O)CC=C[C@@H]1C,-0.63
5,CN1CCC(CCCO)=CC1C1CC1 (stereo unspecified),-0.499
6,CC(C)[Si]1(C(C)C)OCc2cc(C3CC3)nc(-c3ccccc3)c21,-0.294
7,O=C1c2ccccc2[C@](Cc2ccccc2I)(C(=O)O)[C@H](c2ccc(CO)cc2)N1C1CCCCC1,0.94
8,C[C@@H]1NC(=O)CC=C[C@@H](C)[C@@H]2C=C[C@H](O)[C@@H](COC(=O)[C@H](C)NC(=O)CC=C[C@@H](C)[C@@H]3C=C[C@H](O)[C@@H](COC1=O)O3)O2,-0.555
9,C=CCc1cccc([C@@H]2[C@@H](C)CC[C@H]3C(=O)N4[C@H](c5cccc(CC=C)c5)[C@@H](C)CC[C@H]4C(=O)N23)c1,-0.0603
10,C=CC[C@@]12N=C(c3ccc(OCCCO)cc3)O[C@@H]1c1ccccc1CN(Cc1ccccc1)C2=O,0.761
11,COc1ccc([C@H]2C[C@H]3C(Br)=C[C@]2(OC)C(=O)[C@]32CO2)cc1,-0.0499
12,C=CCOC(=O)[C@@H]1[C@H]2C(=O)O[C@H](c3ccccc3)[C@H](c3ccccc3)N2[C@H](c2ccc(OCCOC(=O)[C@H]3C[C@H]4C(=O)N5CCC[C@H]5C(=O)N4[C@H]3c3ccc(O)cc3)cc2)[C@@]12C(=O)Nc1ccccc12,0.264
13,CC(=O)NCCCC[C@@H]1NC(=O)[C@@H]2C[C@H](C(=O)NCc3ccc(F)cc3)[C@H](c3cccc(OCCO)c3)N2C1=O,0.0839
14,O=C(CS)NCCCCCNC(=O)[C@H]1C[C@H]2C(=O)N3CCC[C@H]3C(=O)N2[C@H]1c1ccc(O)cc1,-0.18
15,C=C(COC)/C(=C/C[C@H](OC(C)=O)c1ccc(OCCO)cc1)c1cnc2ccccc2c1,0.231
16,COc1cc([C@@H]2N[C@H](C(=O)O)Cc3c2[nH]c2ccccc32)cc(OC)c1OC,-0.0572
17,C=CC[C@@]1(C(=O)N2CCOCC2)N=C(c2ccc(OCCCO)cc2)O[C@@H]1c1ccccc1,0.853
18,COCCOC(=O)N1C(=O)[C@@]2(c3cc(C#CC4=CCCCC4)ccc31)[C@H](c1ccc(O)cc1)N1[C@H](c3ccccc3)[C@H](c3ccccc3)OC(=O)[C@H]1[C@@H]2C(=O)N1CCCCCCC1,0.854

row,SMILES,composite z-score
1,COCCOC(=O)N1C(=O)[C@@]2(c3cc(C#CC4=CCCCC4)ccc31)[C@H](C(=O)NC[C@H](O)c1ccccc1)[C@H]1C(=O)O[C@H](c3ccccc3)[C@H](c3ccccc3)N1[C@@H]2c1ccccc1OCCO,0.659
2,C=CC[C@]1(C(=O)NCC(O)CO)N=C(c2ccc(OCCCO)cc2)O[C@H]1c1ccccc1 (stereo partly specified),1.21
3,C=CCC(OC(C)=O)[C@@H]1[C@@H](N(Cc2cc3ccccc3o2)C(=O)c2ccc(C)cc2)c2cc(OCCCO)ccc2N1C(=O)c1ccc2ccccc2n1 (stereo partly specified),0.164
4,CC(C)NC(=O)[C@@]1(Cc2ccccc2I)c2ccccc2C(=O)N(C2CCCCC2)[C@H]1c1ccc(CO)cc1,0.65
5,C=C[C@H](OC)[C@@H](OC(=O)Nc1ccc(SC)cc1)c1ccc(OC)c(O)c1,-0.276
6,CCc1cccc(NC(=O)O[C@H]2[C@H](OC(=O)Nc3ccccc3)[C@@H](OC(=O)Nc3ccccc3)[C@@H](OC)O[C@@H]2CO)c1,0.169
7,COCCOC(=O)N1C(=O)[C@@]2(c3cc(C#CCC(C(=O)OC)C(=O)OC)ccc31)[C@H](C(=O)N1CCN(c3ncccn3)CC1)[C@H]1C(=O)O[C@H](c3ccccc3)[C@H](c3ccccc3)N1[C@@H]2c1ccc(O)cc1,0.2
8,COc1ccc(-c2cc3c(c(-c4ccccc4)n2)[Si](C(C)C)(C(C)C)O[C@H]3c2ccccc2)cn1,-0.0513
9,CCC(=O)[C@]12O[C@@]3([C@@H]4C(=O)OCC[C@@H]41)N(Cc1ccccc1)C(C)=C(C(=O)OC)[C@@H](c1ccccc1)N3C2=O,-0.393
10,CO[C@@H]1COC(=O)[C@H](C)NC(=O)CC=C[C@@H](C)[C@H](NS(=O)(=O)c2ccc(C)cc2)COC(=O)CC=C[C@@H]1C,-0.435
11,CC(=O)Nc1ccc([C@H]2[C@H](C)CC[C@H]3C(=O)N4[C@@H](CC[C@@H](C)[C@@H]4c4ccc(NC(C)=O)cc4)C(=O)N32)cc1,0.368
12,C=CCN(C(=O)C1N(c2ccc(CCO)cc2)C(=O)C2C(C(=O)O)C3C=CC21O3)C(C)(C)C (stereo unspecified),-0.214
13,CO[C@H]1COC(=O)[C@H](C)NC(=O)CC=C[C@@H](C)[C@H](NS(=O)(=O)c2ccc(C)cc2)COC(=O)[C@@H](OCc2ccccc2)C=C[C@@H]1C,-0.667
14,COCCCNC(=O)[C@@]1(Sc2ccc(C)cc2)CC(=O)N(Cc2cc(C(F)(F)F)cc(C(F)(F)F)c2)[C@@H]1c1ccc(CO)cc1I,0.46
15,CO[C@H]1COC(=O)CC=C[C@H](C)[C@@H](OC)COC(=O)[C@H](Cc2ccccc2)NC(=O)CC=C[C@@H]1C,-1.1
16,COCCOC(=O)N1C(=O)[C@@]2(c3cc(C#CCCO)ccc31)[C@H](C(=O)N1CCCCCCC1)[C@H]1C(=O)O[C@H](c3ccccc3)[C@H](c3ccccc3)N1[C@@H]2c1ccc(O)cc1,1.53
17,Cc1ccc(N2C(=O)c3ccccc3[C@@H](C(=O)NCc3ccccc3)[C@@H]2c2ccc(CO)cc2)nc1,0.601
18,O=C1C2C=CC(C(O)C(c3ccccc3)c3ccccc3)N(Nc3ccc([N+](=O)[O-])cc3)C2C(=O)N1c1ccccc1 (stereo unspecified),0.569
